Inconclusive results are not listed. A call without a number means that no potency is given here. Values without a mark were called inactive. Activity calls are given as the source filed them. Unless noted, the call rests on the fitted dose curve; in most records, active means well fitted curve in the direction sought with a large enough effect in the repeat runs; inconclusive means weak or mixed curves; inactive means no such curve, though single readings can be large; an effect the other way counts as inactive or inconclusive.
What was measured:
[1] = qHTS assay to identify small molecule agonists of the vitamin D receptor (VDR) signaling pathway - cell viability counter screen (AID 743224); further: series mostly up to about 63 µM; nearly all actives have a fitted effect of over 50% in size
In short: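 Cells: VDR-bla, 2,000/well, settled 4 h. Treatment: compounds in DMSO, 16 h, 37C/5% CO2. Readout: CellTiter-Glo luminescence after 30 min RT.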

[2] = qHTS assay to identify small molecule antagonists of the vitamin D receptor (VDR) signaling pathway - cell viability counter screen (AID 743225); further: nearly all actives have a fitted effect of over 50% in size
In short: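 HEK293T VDR-bla; cpd + 1a,25-(OH)2D3 3 nM final, 16 h 37C/5% CO2; B/G FRET substrate 2 h RT; then CellTiter-Glo 30 min RT, luminescence.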

[3] = qHTS assay to identify small molecule agonists of the NFkB signaling pathway - cell viability counter screen (AID 1159515; calls by dose curve; further: series mostly up to about 61 µM; nearly all actives have a fitted effect of over 55% in size)
In short: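 Cells are seeded (2,000 NFkB-bla ME-180 per well), rested overnight, and dosed with DMSO-dissolved compounds for 5 hr at 37 C. Viability is then read by CellTiter-Glo luminescence after 30 min at room temperature.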

[4] = qHTS assay to identify small molecule agonists of the endoplasmic reticulum stress response signaling pathway (AID 1159516; active means well fitted activation curve with a large enough effect in the signal ratio in the repeat runs, not every such curve was filed as active; the % refers to the signal ratio)
In short: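 Cells are seeded at 1,500 per well and incubated overnight. Compounds in DMSO are added for 5 hr at 37 C, then beta-lactamase FRET substrate for 2 hr at room temperature, and fluorescence at 460 and 530 nm is measured.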

[5] = qHTS assay to identify small molecule agonists of the endoplasmic reticulum stress response signaling pathway - cell viability counter screen (AID 1159517; calls by dose curve;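 further: HeLa cells carrying an ER stress response element beta-lactamase reporter; series mostly up to about 61 µM; nearly all actives have a fitted effect of over 50% in size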)
In short: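 Cytotoxicity of test compounds toward ESRE-bla HeLa cells was assessed after 5 hr exposure. The luminescent CellTiter-Glo signal was measured 30 min after reagent addition.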

[6] = qHTS assay to identify small molecule antagonists of the retinoid-related orphan receptor gamma (ROR-gamma) signaling pathway - cell viability counter screen (AID 1159520); further: nearly all actives have a fitted effect of over 50% in size
In short: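 Tet-on ROR gamma CHO cells (1,000/well) were plated 4 hr, given compounds in DMSO for 2 hr at 37 C, then induced with 1 uM final doxycycline for 16 hr. Viability was read as ATP by CellTiter-Glo luminescence after 30 min.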

[7] = target: Nuclear receptor ROR-gamma (Homo sapiens) (UniProt P51449); test: qHTS assay to identify small molecule antagonists of the retinoid-related orphan receptor gamma (ROR-gamma) signaling pathway (AID 1159521; further: nearly all actives have a fitted effect of over 50% in size; further: potency means the concentration at half of the fitted maximal effect)
In short: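 Cells were plated, rested 4 h at 37 C, exposed to compounds for 2 h, then given 1 uM final doxycycline hyclate to induce RORγ expression. After 16 h, ONE-Glo luminescence from the ROR response element reporter was measured.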

[8] = qHTS assay to identify small molecule agonists of the AP-1 signaling pathway - cell viability counter screen (AID 1159525; calls by dose curve; further: nearly all actives have a fitted effect of over 55% in size)
In short: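 Each titration point was normalised to DMSO and tetra n-octyl ammonium bromide controls. The read was Cell Titer Glo luminescence after 30 min at RT, following 5 h compound exposure of ME-180 AP-1-bla cells at 37 °C.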

[9] = qHTS assay to identify small molecule agonists of the AP-1 signaling pathway (AID 1159526; calls by dose curve)
[10] = target: Retinoic acid receptor RXR-alpha (Homo sapiens) (UniProt P19793); test: qHTS assay to identify small molecule agonists of the RXR signaling pathway (AID 1159527; calls by dose curve; further: nearly all actives have a fitted effect of over 35% in size)
In short: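 Cells plated at 2,000/well, rested 5 hr at 37 C, pin-dosed with DMSO compound solutions, incubated 16 hr, then loaded with B/G FRET substrate for 2 hr at RT before dual-emission fluorescence reading.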

[11] = qHTS assay to identify small molecule agonists of the RXR signaling pathway - cell viability counter screen (AID 1159529)
In short: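 Steps: seed RXR-alpha-UAS-bla HEK 293T cells in assay medium containing 2% charcoal-stripped FBS; incubate 5 hr; add compounds in DMSO; incubate 16 hr at 37 C; after the bla read, add CellTiter-Glo and read luminescence at 30 min.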

[12] = qHTS assay to identify small molecule antagonists of the retinoid acid receptor (RAR) signaling pathway - cell viability counter screen (AID 1159551); further: nearly all actives have a fitted effect of over 35% in size
In short: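 Cells (C3RL4) are plated, incubated overnight, dosed with compound in DMSO, then given retinol at 1 uM final. After 6 h at 37 C, CellTiter-Glo is added and luminescence read following 30 min at room temperature.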

Sequence of Retinoic acid receptor RXR-alpha (Homo sapiens) (P19793 whole entry, looked up): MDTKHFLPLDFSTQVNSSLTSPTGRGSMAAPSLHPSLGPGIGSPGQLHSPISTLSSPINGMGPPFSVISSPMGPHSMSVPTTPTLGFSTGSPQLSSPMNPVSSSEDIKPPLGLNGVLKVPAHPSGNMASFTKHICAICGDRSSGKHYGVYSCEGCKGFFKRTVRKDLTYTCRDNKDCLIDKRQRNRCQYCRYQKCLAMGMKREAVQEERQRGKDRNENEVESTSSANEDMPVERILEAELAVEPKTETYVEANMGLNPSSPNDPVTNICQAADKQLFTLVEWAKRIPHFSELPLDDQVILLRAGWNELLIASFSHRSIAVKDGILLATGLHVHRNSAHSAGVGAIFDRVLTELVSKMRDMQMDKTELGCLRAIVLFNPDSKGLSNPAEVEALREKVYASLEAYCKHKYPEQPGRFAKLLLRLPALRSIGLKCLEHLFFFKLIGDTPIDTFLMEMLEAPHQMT

Row | Compound | outcome [1] | outcome [2] | outcome [3] | outcome [4] | outcome [5] | outcome [6] | Potency [7] | outcome [8] | outcome [9] | Potency [10] | Potency [11] | outcome [12]
1 | CC(C)(C)c1ccc(-c2ccc(C(C)(C)C)cc2)cc1 | inactive | inactive | inactive | inactive | inactive | inactive | inactive | inactive | inactive | inactive | inactive | inactive
2 | O=[N+]([O-])c1cncn1CCN1CCOCC1 | inactive | inactive | inactive | inactive | inactive | inactive | inactive | inactive | inactive | inactive | inactive | inactive
3 | CC(=O)c1cnccn1 | inactive | inactive | inactive | inactive | inactive | inactive | inactive | inactive | inactive | inactive | inactive | inactive
4 | Nc1ccncc1N | inactive | inactive | inactive | inactive | inactive | inactive | inactive | inactive | inactive | inactive | inactive | inactive
5 | CC1(C)[C@@H]2CC[C@@]1(C)[C@H](O)C2 | inactive | inactive | inactive | inactive | inactive | inactive | inactive | inactive | inactive | inactive | inactive | inactive
6 | CCCCCCCC1CCCC1=O (configuration not stated) | inactive | inactive | inactive | inactive | inactive | inactive | inactive | inactive | inactive | inactive | inactive | inactive
7 | CN(C)[C@@H]1C(=O)C(C(=O)NCN2CCCC2)=C(O)[C@@]2(O)C(=O)C3=C(O)c4c(O)cccc4[C@@](C)(O)C3C[C@@H]12 (some centres not stated) | inactive | inactive | inactive | inactive | inactive | inactive | inactive | inactive | inactive | inactive | inactive | inactive
8 | C1CCC2(CCCCO2)OC1 | inactive | inactive | inactive | inactive | inactive | inactive | inactive | inactive | inactive | inactive | inactive | inactive
9 | NC(=O)N[C@@H](CCC(=O)O)C(=O)O | inactive | inactive | inactive | inactive | inactive | inactive | inactive | inactive | inactive | inactive | inactive | inactive
10 | NCCCC[C@H](N[C@@H](CCc1ccccc1)C(=O)O)C(=O)N1CCC[C@H]1C(=O)O | inactive | inactive | inactive | inactive | inactive | inactive | inactive | inactive | inactive | inactive | inactive | inactive
11 | CCCC(=O)O[C@]1(C(=O)CC)CC[C@H]2[C@@H]3CCC4=CC(=O)CC[C@]4(C)[C@H]3[C@@H](O)C[C@@]21C | inactive | inactive | inactive | inactive | inactive | inactive | 10.6 µM (active) | inactive | inactive | inactive | inactive | inactive
12 | CCOc1ccccc1OCC | inactive | inactive | inactive | inactive | inactive | inactive | inactive | inactive | inactive | inactive | inactive | inactive
13 | C=COCC1CCC(COC=C)CC1 (configuration not stated) | inactive | inactive | inactive | inactive | inactive | inactive | inactive | inactive | inactive | inactive | inactive | inactive
14 | CC1=CC(=O)[C@H]2C[C@@H]1C2(C)C | inactive | inactive | inactive | inactive | inactive | inactive | inactive | inactive | inactive | inactive | inactive | inactive
15 | Cc1ncc([C@@H](CCCCCCc2ccc3c(n2)NCCC3)CC(=O)O)cn1 | inactive | inactive | inactive | inactive | inactive | inactive | inactive | inactive | inactive | inactive | inactive | inactive
16 | Clc1cc(Cl)c(Cl)nc1Cl | – | inactive | inactive | inactive | inactive | inactive | inactive | inactive | inactive | inactive | inactive | inactive
17 | Clc1cc(Cl)cc(Cl)c1 | inactive | inactive | inactive | inactive | inactive | inactive | inactive | inactive | inactive | inactive | inactive | inactive
18 | Cc1cccc(C)c1NC(=O)CC12CCCN1CCC2 | inactive | inactive | inactive | inactive | inactive | inactive | inactive | inactive | inactive | inactive | inactive | inactive
19 | COc1ccccc1OCC1CNC(=O)O1 (configuration not stated) | inactive | inactive | inactive | inactive | inactive | inactive | inactive | inactive | inactive | – | inactive | inactive
20 | C=COC(=O)C(C)(CC)CCC(C)C (configuration not stated) | inactive | inactive | inactive | inactive | inactive | inactive | inactive | – | inactive | inactive | inactive | inactive
21 | C[C@@H]1CCC[C@H](C)N1 | inactive | – | inactive | inactive | inactive | inactive | inactive | – | inactive | inactive | inactive | inactive

From PubChem BioAssay (Tox21)
